Only some compounds are listed: those with a hit (about 14% of all), similar ones and a draw of the others.
CRE Fsk mod – alters forskolin-stimulated CRE reporter signaling in CHO cells. CHO CRE-bla reporter (cAMP response element driving beta-lactamase), forskolin EC10, beta-lactamase ratio. 2.5% of 71,000 active. AID 662. Potency, µM (top dose mostly 38.2 µM), hits mostly activators; active means well fitted activation curve with a large enough effect in the signal ratio, with a control signal flat, not every such curve was filed as active; inconclusive means small, poorly fitted or top-dose-only effect, or effect the other way, or a change in a side signal; the % refers to the signal ratio
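Modulation of forskolin signalling: compounds in titration series added with EC10 NKH 477 to CHO cells carrying a CRE-driven beta-lactamase reporter, 3 h, 37C. CCF4 FRET ratio (460/530 nm, ex 405 nm) gives %activity and AC50.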
HSD17B inh – HSD17B dehydrogenase inhibition; 7.6% of 75,000 active; Q99714; Potency, µM (titrated, usually from 57.1 µM), actives largely listed as inhibitors; recombinant HSD17B10, NADH fluorescence kinetic;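 further: the protocol describes HADH2 (HSD17B10) and not the HSD17B4 of the title; nearly all actives have a fitted effect of over 70% in size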
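Activity followed as NADH fluorescence increase (ex 360, em 450 nm) every 30 seconds for 4 min, using final 90 uM beta-hydroxybutyryl CoA and 1 mM NAD+. Recombinant His-tagged enzyme, 20 nM, pH 9.0 Tris buffer, 15 min compound preincubation.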
HADH2 inh – blocks human hydroxyacyl-CoA dehydrogenase type II; recombinant HADH2, NADH fluorescence, beta-hydroxybutyryl-CoA; Potency, µM (series often up to 57.1 µM), usual class: inhibitors; 3.4% of 73,000 active; AID 886; further: nearly all actives have a fitted effect of over 60% in size
Target sequence (Q99714 whole entry, looked up, one chain of several): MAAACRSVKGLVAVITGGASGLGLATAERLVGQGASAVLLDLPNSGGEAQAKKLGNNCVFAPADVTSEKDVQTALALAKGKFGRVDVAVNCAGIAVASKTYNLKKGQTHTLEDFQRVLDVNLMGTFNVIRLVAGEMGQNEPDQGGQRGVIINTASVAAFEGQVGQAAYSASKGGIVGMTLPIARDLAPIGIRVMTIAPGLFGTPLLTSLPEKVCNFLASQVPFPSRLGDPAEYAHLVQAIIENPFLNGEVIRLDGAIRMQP
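Activity measured as NADH fluorescence gain (360/450 nm), taken as the change between first and last reads of a 4-min kinetic run. Conditions: pH 9.0 Tris buffer, 20 nM E. coli-expressed His-tagged enzyme, 1 mM NAD+, 90 uM beta-hydroxybutyryl-CoA; 15-min compound preincubation.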
4MU fluor – compounds fluorescent in 4-MU spectral region; 11% of 59,000 active; max dye-equivalent concentration, M; AID 589; compound autofluorescence, 340/450 nm, 4-MU equivalents; hits give high values; in the data active means max dye-equivalent concentration above about 10 nM; inconclusive means mostly about 1.1 nM to 9.6 nM
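Compounds in 100 mM Tris, pH 8.0, sat 15 min at room temperature before fluorescence was read at 340 nm excitation/450 nm emission; a per-plate six-point 4-MU standard curve converted signals to dye-equivalent concentration at each compound concentration.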
A350 fluor – A350 region autofluorescence | Compound autofluorescence, 340/450 nm, Alexa 350 dye-equivalents; hits give high values | max dye-equivalent concentration, M | 11% of 59,000 active; in the data active means max dye-equivalent concentration above about 10 nM; inconclusive means mostly about 1.1 nM to 9.6 nM
AID923 – qHTS Assay for Allosteric/Competitive Inhibitors of Caspase-1: Spectroscopic Profiling in AFC Spectral Region; Potency, µM (titrated, usually from 57.5 µM), hits mostly activators; 1.1% of 75,000 active; compound fluorescence, AFC spectral region (405/520 nm)
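Compound autofluorescence profiled at 405 nm ex/520 nm em during kinetic caspase 1 run (50 nM enzyme, 5 uM Ac-WEHD-AFC, HEPES pH 7.5, 10 mM DTT). Titration up to 57 uM; baseline from regression intercept, normalized to AFC standard curve.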
Each line names hits and unclear results; the compound was inactive in the other large screens. Unless noted, the call rests on the fitted dose curve; in most records, active means well fitted curve in the direction sought with a large enough effect; inconclusive means small, poorly fitted or top-dose-only effect, or another doubt; inactive means no such curve, though single readings can be large; an effect the other way counts as inactive or inconclusive.

COc1ccc(Nc2oc(-c3cccs3)nc2C#N)cc1	4MU fluor 1e-07M, A350 fluor 6.8e-08M (no result: CRE Fsk mod, HSD17B inh, HADH2 inh, AID923)
COc1cccc(C(c2nnnn2Cc2ccccc2)N2CCN(C3CCCC3)CC2)c1OC (stereo not drawn)	CRE Fsk mod inconclusive, A350 fluor inconclusive
CCCN(CCC)CCCNC(=O)c1cc2cc3ccc(OC)cc3nc2o1	HSD17B inh 25µM, 4MU fluor 7.8e-06M, A350 fluor 7.5e-06M
COc1ccc2[nH]cc(C(=O)CN3CCN(C4CCCCC4)CC3)c2c1	none
Oc1cc2c(cc1O)[C@H](c1ccccc1)CNCC2	CRE Fsk mod inconclusive, HSD17B inh 6.31µM, HADH2 inh inconclusive
c1csc(C2C3=C(Nc4ncnn42)c2ccccc2OC3)c1 (stereo not drawn)	CRE Fsk mod inconclusive, HSD17B inh 32µM, 4MU fluor 1.5e-07M, A350 fluor 2.2e-07M
Cc1ccc(C#N)cc1	none (no result: 4MU fluor, A350 fluor)
Cc1ccc(-c2nnc3sc(-c4ccncc4)nn23)cc1	CRE Fsk mod inconclusive, 4MU fluor inconclusive, A350 fluor inconclusive
COc1ccc(-c2cn3cc(C)ccc3n2)cc1OC	HSD17B inh 32µM, HADH2 inh 32µM, 4MU fluor 1.6e-08M, A350 fluor 2.2e-08M
O=C(CCCn1c(=S)[nH]c2ccsc2c1=O)NCc1ccco1	HADH2 inh inconclusive, 4MU fluor inconclusive, A350 fluor inconclusive
Cc1cn([C@H]2C[C@H](O)[C@@H](COC(N)=O)O2)c(=O)[nH]c1=O	none
CCN(CC)CCCNC(=O)c1cn(CCOC)c(=O)c2c1c1ccccc1n2C	CRE Fsk mod inconclusive, HSD17B inh 32µM, HADH2 inh inconclusive, 4MU fluor 4.1e-07M, A350 fluor 4.3e-07M
Cc1cc2c(c(Sc3ccccc3)n1)C(=O)OC2	CRE Fsk mod inconclusive
Cc1nc2ccccc2c2oc(C(=O)N3CCN(C(=O)c4ccco4)CC3)cc12	CRE Fsk mod 13µM (no result: 4MU fluor, A350 fluor)
Cc1cccc(CNc2ncnc3ccc(-c4ccc5c(c4)OCO5)cc23)c1	HSD17B inh 25.1µM, HADH2 inh inconclusive
CC1=C(C(=O)NCc2ccccc2)C(c2cccs2)n2ncnc2N1 (stereo not drawn)	4MU fluor inconclusive, A350 fluor inconclusive
COc1ccc(OC)c(-c2nnc(-c3ccc(C)o3)o2)c1	CRE Fsk mod inconclusive, HSD17B inh 25µM, HADH2 inh 13µM, 4MU fluor 2.4e-07M, A350 fluor 2.3e-07M
N#Cc1cccc(-c2ccc3ncnc(NCCN4CCOCC4)c3c2)c1	CRE Fsk mod inconclusive
CCCNc1nc(N2CCOCC2)nc(N2CCOCC2)n1	CRE Fsk mod inconclusive (no result: 4MU fluor, A350 fluor)
CCc1nc(N2CCCC2C(=O)O)c2oc3ccccc3c2n1 (stereo not drawn)	CRE Fsk mod inconclusive
CS(=O)(=O)N(CCc1ccccc1)CC(=O)N1CCc2ccccc2C1	HSD17B inh 20µM, HADH2 inh 7.94µM, 4MU fluor 1.88e-07M, A350 fluor 1.96e-07M
CC1(C)CC(=O)C2=C(C1)Nc1ccccc1NC2c1ccccn1 (stereo not drawn)	none (no result: 4MU fluor, A350 fluor)
Cc1nc(N=Nc2cc(S(=O)(=O)O)c3cc([N+](=O)[O-])cc(S(=O)(=O)O)c3c2)c(COP(=O)(O)O)c(C=O)c1O	HSD17B inh 10µM, HADH2 inh 7.9µM, 4MU fluor 1.3e-08M, A350 fluor 1.5e-08M
CCOC(=O)N1CCN(C(=O)CSc2nnc(-c3ccc(Cl)s3)o2)CC1	none
CC(=O)OC[C@H]1O[C@@H](n2ccc(=O)[nH]c2=S)C(OC(C)=O)C1OC(C)=O (stereo partly drawn)	CRE Fsk mod inconclusive, 4MU fluor 8.41e-08M, A350 fluor 8.55e-08M
CNc1nnc(-c2ccncc2)s1	HSD17B inh 25µM, 4MU fluor 1.5e-07M, A350 fluor 1.4e-07M
C=CCNc1ccc(F)c(F)c1N1CCCCCC1=O	none
CSc1ccc(C2C3(C#N)C(N)=NC4(OCCO4)C23C#N)cc1 (stereo not drawn)	none
CCN(CC)c1ccc(/C=N/NC(=O)c2ccc(O)cc2)cc1	HSD17B inh 16µM, HADH2 inh 25µM (no result: CRE Fsk mod, 4MU fluor, A350 fluor)
Cc1cc(C)c2[nH]c(=O)c(C(c3nnnn3CC3CCCO3)N3CCC(C)CC3)cc2c1 (stereo not drawn)	4MU fluor 1.92e-08M, A350 fluor 1.93e-08M
COCCCNS(=O)(=O)c1ccc2c3c(cccc13)C(=O)S2	HSD17B inh inconclusive, 4MU fluor 7.97e-08M, A350 fluor 6.81e-08M
O=C(CCCOc1ccccc1)N1CCc2ccccc2C1	HSD17B inh inconclusive, 4MU fluor 1.4e-07M, A350 fluor 1.36e-07M
c1csc(CNc2ncnc3ccc(-c4ccc5c(c4)OCO5)cc23)c1	CRE Fsk mod inconclusive, HSD17B inh 25.1µM, A350 fluor inconclusive

Bioassay records (PubChem BioAssay)
